This is an account of results in PubChem BioAssay.

For assay [1], the target named is Cell division control protein 42 homolog (Homo sapiens) (UniProt P60953). Briefly: inhibition of fluorescent GTP binding to constitutively active Cdc42 – biochemical, multiplex bead flow cytometry, Bodipy-FL-GTP, dose response (AID 1333;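 active = fitted half-maximal concentration within the tested dose range, moderate curve steepness, a statistically real signal drop, and little compound fluorescence or tag-binding interference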).
Sequence of Cell division control protein 42 homolog (Homo sapiens) (P60953 whole entry, looked up): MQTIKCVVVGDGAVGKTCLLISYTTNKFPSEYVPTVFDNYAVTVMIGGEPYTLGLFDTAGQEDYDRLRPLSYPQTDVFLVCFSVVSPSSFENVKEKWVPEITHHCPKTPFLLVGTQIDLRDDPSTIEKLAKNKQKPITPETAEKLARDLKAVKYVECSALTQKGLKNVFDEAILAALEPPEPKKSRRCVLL
Assay [2] shares this target. Description: inhibition of fluorescent GTP binding to wildtype Cdc42 – biochemical, multiplex bead flow cytometry, Bodipy-FL-GTP, dose response (AID 1334;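 active = fitted half-maximal concentration within the tested range, moderate curve steepness, significant signal drop, and little compound fluorescence or bead-linkage interference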). To be noted: bead-based flow cytometry, Bodipy-FL-GTP binding to GST-Cdc42; at 100 µM (top of the series) unless noted.
Assay [3] deals with GTPase HRas (Homo sapiens) (UniProt P01112). Description: Ras wt fluorescent GTP loading blockade – biochemical, wildtype, multiplex bead flow cytometry, dose response (AID 1335;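 active = fitted half-maximal concentration within 10 nM to 100 µM, steepness 0.5 to 2, significant signal drop, low assay interference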). The conditions noted are these: bead-based flow cytometry, Bodipy-GTP binding to GST-Ras; at 100 µM (top of the series) unless noted.
Sequence of GTPase HRas (Homo sapiens) (P01112 whole entry, looked up): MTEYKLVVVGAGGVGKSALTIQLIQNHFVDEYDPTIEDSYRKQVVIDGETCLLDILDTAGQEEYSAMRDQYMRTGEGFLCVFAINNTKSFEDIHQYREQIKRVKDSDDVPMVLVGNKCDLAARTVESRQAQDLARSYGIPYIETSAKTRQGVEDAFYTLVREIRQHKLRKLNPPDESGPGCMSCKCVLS
Assay [4] relates to Ras-related protein Rab-7a (dog), GTP binding. Description: blockers of fluorescent GTP binding to Rab7 – biochemical, wildtype, multiplex bead flow cytometry, dose response (AID 1336).
Assay [5] has as its target Ras-related C3 botulinum toxin substrate 1 (Homo sapiens) (UniProt P63000). Description: inhibition of wildtype Rac1 nucleotide loading – biochemical, multiplex bead flow cytometry, dose response (AID 1340;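 active = dose curve with midpoint inside tested range, moderate steepness, plateau gap beyond fit error, low compound glow and bead-link interference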). The conditions noted are these: GST-Rac1 beads, Bodipy-FL-GTP binding; at 100 µM (top of the series) unless noted.
Assay [6] addresses GTPase HRas (Homo sapiens) (UniProt P01112). Description: blockade of GTP loading onto mutant Ras – biochemical, activated mutant, multiplex bead flow cytometry, dose response (AID 1341;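 active = dose-response curve with midpoint inside the tested range, moderate steepness, significant amplitude and little compound fluorescence or bead-attachment interference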;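 note: GST-tagged constitutively activated Ras mutant immobilized on beads and multiplexed with other GTPases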).

For part of these data: Results with a measured potency or affinity are listed apart. Active and inactive are the calls of the source. Unless noted, the rule behind the calls is not given here.

In the case of `O=C(CSc1nnc2c(n1)[nH]c1ccccc12)Nc1ccc(S(=O)(=O)Nc2ncccn2)cc1`, the compound was classed as inactive in assay [1], in assay [4] and in assay [6]. Further, the fluorescence, percent of control (lower = inhibition) in assay [2] is 33.3%. Further, the GTP binding, percent of control in assay [3] was determined as 72.8%. The same compound gave a GTP binding signal, raw median fluorescence (lower = inhibition) (MCF (arbitrary fluorescence units)) in assay [5] of 148.

Regarding `Cc1ccc(C(C)C)c(OCCn2cc(C(=O)O)c3ccccc32)c1`, the compound was called inactive in assay [1], in assay [4] and in assay [6]. In addition, in assay [2], the fluorescence, percent of control (lower = inhibition) came to 66.7%. The compound also yielded a GTP binding, percent of control in assay [3] of 86.3%. Also, in assay [5], the GTP binding signal, raw median fluorescence (lower = inhibition) (MCF (arbitrary fluorescence units)) was found to be 44.5.

For `O=C(COC(=O)/C=C/c1cccc([N+](=O)[O-])c1)NCc1ccc2c(c1)OCO2`, the call in assay [1], in assay [4] and in assay [6] was inactive. For the same compound, the fluorescence, percent of control (lower = inhibition) in assay [2] stood at 34.8%. In addition, the GTP binding, percent of control in assay [3] stood at 82.9%. The compound further gave a GTP binding signal, raw median fluorescence (lower = inhibition) (MCF (arbitrary fluorescence units)) in assay [5] of 254.

For the compound `CCOC(=O)c1cc2c(N)c(C(=O)c3ccc(Br)cc3)sc2[nH]c1=O`, the result in assay [1], in assay [4] and in assay [6] was inactive. Besides, in assay [2], the fluorescence, percent of control (lower = inhibition) is 29%. Also, in assay [3], the GTP binding, percent of control turned out to be 69.1%. In addition, the GTP binding signal, raw median fluorescence (lower = inhibition) (MCF (arbitrary fluorescence units)) in assay [5] is 145.

For the compound `CCNC(=O)c1cc2c(=O)n3cccc(C)c3nc2n(CCc2ccccc2)c1=N`, the call in assay [1], in assay [4] and in assay [6] was inactive. For the same compound, the fluorescence, percent of control (lower = inhibition) in assay [2] was determined as 74%. Moreover, in assay [3], the GTP binding, percent of control turned out to be 113%. The same compound registered a GTP binding signal, raw median fluorescence (lower = inhibition) (MCF (arbitrary fluorescence units)) in assay [5] of 126.

With `Cc1cc(N/N=C/c2ccc(O)cc2O)nc(-c2ccccc2O)n1`, the outcome in assay [1], in assay [4] and in assay [6] was inactive. In assay [2], the fluorescence, percent of control (lower = inhibition) amounted to 40.3%. Besides, the GTP binding, percent of control in assay [3] was 48.8%. In assay [5], this compound had a GTP binding signal, raw median fluorescence (lower = inhibition) (MCF (arbitrary fluorescence units)) of 143.

With `CN1CCN(S(=O)(=O)c2cccc(C(=O)Nc3sc4c(c3C(N)=O)CCCC4)c2)CC1`, the result in assay [1], in assay [4] and in assay [6] was inactive. Besides, in assay [2], the fluorescence, percent of control (lower = inhibition) is 43.6%. In addition, the GTP binding, percent of control in assay [3] came to 57.3%. The compound further returned a GTP binding signal, raw median fluorescence (lower = inhibition) (MCF (arbitrary fluorescence units)) in assay [5] of 150.

Regarding `O=C(O)c1ccccc1OCc1ccccc1Br`, the call in assay [1], in assay [4] and in assay [6] was inactive. The fluorescence, percent of control (lower = inhibition) in assay [2] stood at 84.6%. The compound further gave a GTP binding, percent of control in assay [3] of 98%. The compound further showed a GTP binding signal, raw median fluorescence (lower = inhibition) (MCF (arbitrary fluorescence units)) in assay [5] of 65.5.

In the case of `O=S(=O)(Nc1cccc(-c2cn3cccnc3n2)c1)c1ccc(F)cc1`, the result in assay [1], in assay [4] and in assay [6] was inactive. Besides, the fluorescence, percent of control (lower = inhibition) in assay [2] was determined as 36.5%. The same compound displayed a GTP binding, percent of control in assay [3] of 46%. The compound further gave a GTP binding signal, raw median fluorescence (lower = inhibition) (MCF (arbitrary fluorescence units)) in assay [5] of 0.

Take `Cn1c(NC(=S)Nc2ccccc2)nc2ccccc21`: the compound was called inactive in assay [1], in assay [4] and in assay [6]. In addition, the fluorescence, percent of control (lower = inhibition) in assay [2] was 51.8%. In assay [3], this compound had a GTP binding, percent of control of 63.9%. In assay [5], this compound displayed a GTP binding signal, raw median fluorescence (lower = inhibition) (MCF (arbitrary fluorescence units)) of 0.

`N#C/C(=C\c1ccncc1)c1nc2ccccc2[nH]1`: the compound was classed as inactive in assay [1], in assay [4] and in assay [6]. Further, the fluorescence, percent of control (lower = inhibition) in assay [2] was 31%. In assay [3], this compound had a GTP binding, percent of control of 81.6%. In assay [5], this compound came in with a GTP binding signal, raw median fluorescence (lower = inhibition) (MCF (arbitrary fluorescence units)) of 273.

`CCOC(=O)c1c(CSc2ccccc2)n(C)c2cc(Br)c(OCC(O)CNC(CO)(CO)CO)cc12` (stereo not given): the outcome in assay [1], in assay [4] and in assay [6] was inactive. In addition, the fluorescence, percent of control (lower = inhibition) in assay [2] worked out at 94.1%. In assay [3], this compound came in with a GTP binding, percent of control of 147%. Also, the GTP binding signal, raw median fluorescence (lower = inhibition) (MCF (arbitrary fluorescence units)) in assay [5] is 320.

On to `Cc1ccc(Sc2nnc(-c3ccccc3)cc2C#N)cc1`, for which the compound was classed as inactive in assay [1], in assay [4] and in assay [6]. The fluorescence, percent of control (lower = inhibition) in assay [2] amounted to 104%. Further, the GTP binding, percent of control in assay [3] turned out to be 178%. Moreover, the GTP binding signal, raw median fluorescence (lower = inhibition) (MCF (arbitrary fluorescence units)) in assay [5] came out at 185.

Turning to `Cn1nnnc1Sc1ncnc2scc(-c3ccc(F)cc3)c12`, the outcome in assay [1], in assay [4] and in assay [6] was inactive. Besides, in assay [2], the fluorescence, percent of control (lower = inhibition) came to 52.2%. Also, in assay [3], the GTP binding, percent of control came out at 64.5%. The compound also came in with a GTP binding signal, raw median fluorescence (lower = inhibition) (MCF (arbitrary fluorescence units)) in assay [5] of 210.

Regarding `COc1ccc(C2=Nn3c(nnc3-c3ccccc3)SC2)cc1OC`, the call in assay [1], in assay [4] and in assay [6] was inactive. Besides, the fluorescence, percent of control (lower = inhibition) in assay [2] was found to be 37.5%. In assay [3], the GTP binding, percent of control is 86%. The compound also registered a GTP binding signal, raw median fluorescence (lower = inhibition) (MCF (arbitrary fluorescence units)) in assay [5] of 214.
